Results as given in PubChem BioAssay AID1159580 (chemical genetic matrix, 2015).
Several values for one entry are separate records, joined by “and”; a condition that tells them apart may be missing. Identical values can stand only once. About 2,000 (36%) of roughly 5,500 compounds were called active. About 18% were inconclusive and are not listed. Cut-off read from the data, not from the text of the source: active = normalized growth mostly below about 0.91 (no sharp cut-off); inconclusive = no clear call, values can overlap the other calls; inactive = mostly above about 0.92. The list shows a part of the results.

Assay: chemical genetic growth profiling, strain panel (AID 1159580);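 note: tested at 20 µM; growth read once vehicle control cultures reached saturation at 30 °C; 1 = growth at the plate median or of vehicle wells; lower values mean less growth of the strain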
Conditions: S. cerevisiae deletion strains, growth OD

Measured: normalized growth

OCCN1CCN(CCCN2c3ccccc3Sc3ccc(Cl)cc32)CC1
inactive: locus YAL013W, strain DEP1, active compounds read low 1.02 and 1.01 | locus YAL021C, strain ccr4, active compounds read low 1 | locus YAL030W, strain snc1, active compounds read low 1.01 | locus YAL040C, strain CLN3, active compounds read low 0.984 | locus YBL061C, strain skt5, active compounds read low 0.996 | locus YBR009C, strain hhf1, active compounds read low 0.998 | locus YBR021W, strain FUR4, active compounds read low 0.988 | locus YBR023C, strain chs3, active compounds read low 0.996 | locus YBR171W, strain sec66, active compounds read low 1.01 | locus YBR229C, strain ROT2, active compounds read low 1.01 | locus YBR231C, strain swc5, active compounds read low 1 | locus YBR279W, strain paf1, active compounds read low 0.998 | locus YCL011C, strain gbp2, active compounds read low 0.997 | locus YCL016C, strain dcc1, active compounds read low 0.994 | locus YCL029C, strain bik1, active compounds read low 0.984 | locus YCL061C, strain MRC1 (second series), active compounds read low 1.01 | locus YCL061C, strain MRC1, active compounds read low 1 | locus YCL069W, strain vba3, active compounds read low 1.01 | locus YCR088W, strain abp1, active compounds read low 1.01 | locus YDL005C, strain med2, active compounds read low 1.01 | locus YDL035C, strain GPR1, active compounds read low 0.996 | locus YDL040C, strain nat1, active compounds read low 1 | locus YDL074C, strain BRE1, active compounds read low 0.955 | locus YDL101C, strain DUN1, active compounds read low 1.01 | locus YDL134C, strain PPH21, active compounds read low 1.02 | locus YDL185W, strain tfp1, active compounds read low 0.996 | locus YDL192W, strain arf1, active compounds read low 1.01 | locus YDR001C, strain nth1, active compounds read low 1 | locus YDR069C, strain doa4, active compounds read low 0.987 | locus YDR101C, strain arx1, active compounds read low 0.959 | locus YDR150W, strain NUM1, active compounds read low 1.03 | locus YDR159W, strain sac3, active compounds read low 1.01 | locus YDR162C, strain NBP2, active compounds read low 1 | locus YDR195W, strain ref2 1.12 | locus YDR297W, strain sur2, active compounds read low 0.997 | locus YDR318W, strain mcm21, active compounds read low 0.966 | locus YDR334W, strain swr1, active compounds read low 1 | locus YDR335W, strain msn5, active compounds read low 1 | locus YDR363W, strain ESC2, active compounds read low 0.995 | locus YDR388W, active compounds read low 0.979 | locus YDR392W, strain spt3, active compounds read low 0.998 | locus YDR502C, strain sam2, active compounds read low 0.96 | locus YEL003W, strain gim4, active compounds read low 0.988 | locus YEL037C, strain rad23, active compounds read low 1 | locus YEL061C, strain CIN8 (second series), active compounds read low 1 | locus YEL061C, strain CIN8, active compounds read low 1.01 | locus YER002W, strain NOP16, active compounds read low 1.04 | locus YER015W, strain faa2, active compounds read low 1 | locus YER016W, strain bim1, active compounds read low 1 | locus YER110C, active compounds read low 0.998 | locus YER111C, strain swi4, active compounds read low 1 | locus YER155C, strain BEM2 (second series), active compounds read low 0.971 | locus YER155C, strain BEM2, active compounds read low 1.03 | locus YER167W, strain BCK2, active compounds read low 1.01 | locus YFR010W, strain ubp6, active compounds read low 0.976 | locus YGL078C, strain dbp3, active compounds read low 0.994 | locus YGL086W, strain mad1, active compounds read low 0.993 | locus YGL167C, strain pmr1, active compounds read low 0.989 | locus YGL173C, strain kem1, active compounds read low 0.972 | locus YGL227W, strain vid30, active compounds read low 1.01 | locus YGL240W, strain doc1, active compounds read low 1.04 | locus YGL248W, strain PDE1, active compounds read low 1.02 | locus YGL253W, strain hxk2, active compounds read low 0.997 | locus YGR078C, strain PAC10, active compounds read low 0.997 and 0.999 | locus YGR135W, strain pre9, active compounds read low 0.958 | locus YGR229C, strain SMI1, active compounds read low 0.958 | locus YGR252W, strain gcn5, active compounds read low 0.931 | locus YHR013C, strain ard1, active compounds read low 0.995 | locus YHR027C, strain rpn1, active compounds read low 0.988 | locus YHR030C, strain SLT2, active compounds read low 1.02 and 0.987 | locus YHR079C, strain IRE1 (second series), active compounds read low 0.984 | locus YHR079C, strain IRE1, active compounds read low 0.993 | locus YHR094C, strain hxt1, active compounds read low 0.992 | locus YHR129C, strain ARP1, active compounds read low 1.01 | locus YHR142W, strain chs7, active compounds read low 1.01 | locus YHR200W, strain rpn10, active compounds read low 0.986 | locus YIL066C, strain RNR3, active compounds read low 0.998 | locus YIL073C, strain SPO22, active compounds read low 1.01 | locus YIL125W, strain kgd1, active compounds read low 0.991 | locus YIR030C, strain dcg1, active compounds read low 0.997 | locus YJL092W, strain hpr5, active compounds read low 1 | locus YJL095W, strain BCK1 (second series), active compounds read low 1 | locus YJL095W, strain BCK1, active compounds read low 0.977 and 0.981 | locus YJL115W, strain asf1, active compounds read low 1 | locus YJL129C, strain trk1, active compounds read low 1.01 | locus YJL134W, strain LCB3, active compounds read low 1.01 | locus YJL154C, strain vps35, active compounds read low 1.01 | locus YJL164C, strain tpk1, active compounds read low 0.988 | locus YJL166W, strain qcr8, active compounds read low 1.01 | locus YJL168C, strain set2, active compounds read low 0.991 | locus YJL187C, strain SWE1 (second series), active compounds read low 1 | locus YJL187C, strain SWE1, active compounds read low 1 | locus YJR043C, strain POL32, active compounds read low 1.02 | locus YJR066W, strain TOR1, active compounds read low 0.954
active: locus YAL026C, strain drs2, active compounds read low 0.674 | locus YDR137W, strain rgp1, active compounds read low 1.33 [resistant]
